The whole screen tested about 69,000 compounds, of which about 8,600 (12%) showed an effect of 50% or more. This is one part of a sample in which strong results are shown more often than they occur.

The assay has as its system Plasmodium berghei. The experiment in a line: Screen against P. berghei liver stage (PbLuc), transformed with Luciferase, at 10uM. It is filed as functional, HepG2. The following applies: tested at 10 uM.
Take `O=C(COCc1nc(-c2ccncc2)no1)N1CCCCC1`: the INHIBITION was -19.7%.
Consider `Cc1ccc(CC(=O)N2CCc3nnc(N(C)C)cc3C2)s1`, for which the INHIBITION is listed as 12.85%.
Consider `Clc1cccc(-c2nc(CNC3CCc4ncnn4C3)co2)c1` (stereo unspecified), for which the INHIBITION is 49.8%.
Regarding `CC(=O)N1CCC(C(=O)N2CCOC(CC3CCCCC3)C2)CC1` (stereo unspecified), the INHIBITION is given as 54.8%.
In the case of `CCOc1ccc2[nH]c(=O)c(CN3CCN(S(N)(=O)=O)CC3)cc2c1`, the INHIBITION came to 94.3%.
Next, `CCN1CC(C(=O)N2CCN(c3cnn(C)c(=O)c3)CC2)CCC1=O` (stereo unspecified): -22%.
Turning to `OCCOCc1n[nH]c2c1CN(Cc1ccccn1)C2`, the INHIBITION is on record as 35.8%.
Next, `CC(C)NC(=O)N1CCC2(CCC(=O)N2CCN2CCCC2)CC1`: 5.04%; `Cc1cc2ccncc2n1CC1(O)CCN(C(=O)c2cccnc2)CC1`: 9.98%.
Next, `CCOC(=O)[C@H]1[C@@H](O)C(=O)N(C)C12CCN(C(=O)OC)CC2`: 29.8%.
With `Cc1nnc(-c2cccc(C#N)c2)n1C1CCN(C2CC2)C1=O` (stereo unspecified), the INHIBITION was -25.7%.
Next, `COc1ncc(-c2ccc(NC(C)=O)cc2)c(OC)n1`: 14%; `O=C(NCC1CC1)C1=NOC2(CCN(S(=O)(=O)c3ccc(F)cc3)C2)C1` (stereo unspecified): -19.1%.
Next, `Cc1cccc(C(=O)N2CCCSCC2CN2CCCC2)c1` (stereo unspecified): -19.7%; `Cc1cc(NC(=O)Cc2ccc3c(c2)OCO3)n(C)n1`: 13.2%; `Cc1nccc(NCc2cc3n(n2)CCCN(S(C)(=O)=O)C3)n1`: 24.9%.
`COc1ccc(C[C@H]2CNCC[C@H]2OC)cc1`: the INHIBITION worked out at 1.34%.
Next, `Cc1nc2ccc(C(=O)N3CCn4c(nnc4C4CC4)C3)cc2nc1C`: 48.6%; `Cc1nc(CN2C(=O)CC[C@H]3[C@@H]2CCN3C(=O)c2ccsc2)cs1`: 4.55%.
Regarding `NC(=O)C1(Cc2ccccc2-c2cncnc2)CCCNC1` (stereo unspecified), the INHIBITION was found to be 12.915%.
With `CCOC(C)C(=O)Nc1ccc(Sc2nncn2C)c(Cl)c1` (stereo unspecified), the INHIBITION stood at 64.4%.
As to `Cc1cn(CC(=O)NC2CCC(C(=O)O)CC2)c2ccccc12` (stereo unspecified), the INHIBITION was 26.4%.
Next, `CC1CN(c2ncnc3sccc23)CCN1c1nccs1` (stereo unspecified): 60.2%; `COc1cccc(OCC(=O)NS(=O)(=O)c2cccnc2)c1`: -19.05%; `Cc1ccc(S(=O)(=O)NC(=O)CCC2CCCO2)cc1` (stereo unspecified): -7.35%.
Next, `Cc1nc(CN2CCCn3c(nc(Cn4cncn4)cc3=O)C2)cs1`: 51.2%; `CC(C)(C)c1cn2c(n1)C(CNCc1ccccn1)CCC2` (stereo unspecified): 56.5%; `Cc1c(C(=O)NC(C)C(C)C)nnn1-c1cccc2c1CCN(C)C2` (stereo unspecified): 11.8%.
On to `Cc1nn(C)c(C)c1CN(Cc1cccn1-c1ncccn1)C(C)C`, for which the INHIBITION turned out to be -30.5%.
Next, `CCOCC1CN(CCc2ccccc2)Cc2c1cnn2C` (stereo unspecified): 50%; `CNc1cc(C2CCCN2C(=O)CCc2ccccc2F)ccn1` (stereo unspecified): 22%.
For the molecule `Cc1nc2sccn2c1C(=O)N1CCc2c(nc(N)[nH]c2=O)C1`, the INHIBITION is reported as -31.6%.
`N#CC1(NC(=O)CN2CCC(c3ccnn3CCO)CC2)CCCC1`: the INHIBITION is listed as 37.9%.
As to `CSCC(=O)N(C)Cc1cnn(-c2ccc(F)cc2)c1`, the INHIBITION was 13%.
Next, `Cc1cc(N2CCC(n3cc(CN4CCSCC4)nn3)CC2)ccn1`: 30.9%; `O=C1[C@H]2CN(c3ncc(F)cn3)C[C@H]2CN1CC1CC1`: 42.6%; `COCCCC(=O)NS(=O)(=O)c1ccc2c(c1)OCCCO2`: 38.6%.
Next, `Cc1nc(CNCc2cccnc2Oc2ccc(C)c(F)c2F)c[nH]1`: 75.3%.
Next, `N#Cc1ccc(C(=O)N2CCCSCC2CN2CCCC2)cc1` (stereo unspecified): 40.8%; `Cc1cnn(CC2CCCN2C(=O)c2ccc(OCC3CC3)nc2)c1` (stereo unspecified): -15%.
For `N#CCCCOc1cccnc1NC(=O)CC1CCCCC1`, the INHIBITION is on record as 20.9%.
Next, `CN1CC(=O)N(c2ccsc2)CC12CCN(S(=O)(=O)C1CC1)C2` (stereo unspecified): -6.23%.
Next, `COCCN1CCC2(CC1)CN(C(=O)C1CC1)c1ccc(F)cc12`: 34.6%; `Cc1nnc(NC(=O)NCc2ccc(N3CCOCC3)nc2)s1`: -43.6%; `N#Cc1cc(F)c(NCCc2ccc(F)cc2)c(F)c1`: 23.9%.
Next, `O=C(CCOc1ccccc1)N1CCCC(c2ncc[nH]2)C1` (stereo unspecified): 52.7%; `CCN1CCCC1(C)c1nc(C)cc(N)n1` (stereo unspecified): -2.09%.
For the molecule `CCC(C)(C)NC(=O)Cn1nnc(CN(C)C(=O)c2ccccc2)n1`, the INHIBITION is on record as 29.6%.
Take `CN(C)C(=O)N1CCCC2(CCN(Cc3ccc(Cl)c(F)c3)C2)C1` (stereo unspecified): the INHIBITION is recorded as 16.9%.
`CCOc1ncccc1NC(=O)NC1CCCN(c2ncccn2)C1` (stereo unspecified): the INHIBITION was determined as 30.8%.
As for `Cn1cc(C(=O)N[C@H]2CN(Cc3nccs3)[C@@H]3CCCO[C@H]23)cn1`, the INHIBITION worked out at -8.94%.
Next, `COc1ncccc1CNC(=O)C1CC(=O)N(C)C1` (stereo unspecified): 10.6%; `OCCOc1cc(F)ccc1NCc1nc(-c2cccs2)no1`: 12.8%; `NC(=O)CSCC(=O)NC1(c2cccc(Br)c2)CC1`: 8.99%.
Next, `CC(C)N(CCNC(=O)c1ccc(S(=O)(=O)NC2CC2)cc1)C(C)C`: 19.2%; `O=C(c1ccc(Oc2cccnc2)cc1)N1CCN(CCO)CC1`: 40.6%; `O=S(=O)(NCCCn1cncn1)c1ccc2c(c1)CCCC2`: 50.4%.
Consider `CCn1cc(CNc2ccc(F)c(F)c2)cn1`, for which the INHIBITION was -8%.
Next, `Cc1cnn(CC2CCCN2Cc2nnc(-c3ccccc3)o2)c1` (stereo unspecified): 40.9%.
Next, `COCCN1CCCc2sc(C(=O)NCC3CCCO3)nc21` (stereo unspecified): -50.8%; `Cc1ccsc1[C@@H]1CCN(C(=O)CCc2nc3ccccc3[nH]2)C[C@H]1O`: -27.5%; `CCC[C@H]1CN(CCS(C)(=O)=O)C[C@@H]1NC(=O)c1ccccc1F`: -30.2%.
Next, `CC(C)C(Nc1nc(C(F)(F)F)nc2ccccc12)C(=O)O` (stereo unspecified): 22.3%; `Cc1csc(N2CCCN(c3cc(C)nc(C)c3C#N)CC2)n1`: 91.9%; `c1cnc(N2CCCC3(CCN(CC4CCOC4)CC3)C2)nc1` (stereo unspecified): -19.1%.
`CN(C)C(=O)CN1CC[C@H]2CN(C3CCOCC3)C[C@@H]2C1=O`: the INHIBITION is 30.9%.
With `Cc1cccc(C(=O)N2C[C@@H]3OCCN(c4ncccn4)[C@@H]3C2)n1`, the INHIBITION was 16.6%.
With `C[C@@H]1CN(C(=O)c2ccc[nH]2)C[C@]12CCN(CCN1CCCC1)C2=O`, the INHIBITION came out at 48.4%.
`O=C(Nc1cccc(C2SCCS2)c1)C1CCCN1c1nccs1` (stereo unspecified): the INHIBITION is recorded as 50.7%.
Next, `Cc1ccc(C(=O)N2CCC3(CC2)CCN(CCN(C)C)C3=O)cn1`: 28.2%; `CCn1ccnc1CN1CCCN(C(=O)c2cc[nH]n2)CC1`: -18.45%; `CCC[C@H]1CN(CCS(C)(=O)=O)C[C@@H]1NC(=O)c1ccccn1`: 26.6%.
Turning to `CNC(=O)NC1CC2(CCNCC2)c2ccc(C)cc21` (stereo unspecified), the INHIBITION is given as 63%.
In the case of `O=C(NCc1ccccn1)[C@@]12CCO[C@@H]1CCN(c1ncccn1)C2`, the INHIBITION was determined as 41.2%.
Regarding `COc1cc2nc3n(c(=O)c2cc1OC)CCN(C(=O)C1CC1)CC3`, the INHIBITION is 35.2%.
Next, `COc1ccc(-c2nnc(C(C)N3CCOC(C)(C)C3)o2)cc1` (stereo unspecified): 21.6%; `COCCOCC1(CNCc2ccc(OC)cc2)C[C@@H](O)[C@@H](O)C1` (stereo partly specified): -1.12%.
Next, `Cc1cnc2n(c1=O)C(CC(=O)NCc1ccc(F)cc1)CS2` (stereo unspecified): 18.3%; `OCC1(NCc2cnc(-c3cccs3)s2)CCOCC1`: 0.0944%; `CS(=O)(=O)N1CCOCC2(CCN(C(=O)c3ccco3)CC2)C1`: 27.6%.
With `O=S(=O)(c1cccs1)N1CC[C@H](O)[C@@H]1Cc1ccncc1`, the INHIBITION was 28.4%.
Next, `COC(C(=O)NC1CC1)c1ccccc1` (stereo unspecified): -35.9%.
Next, `COC[C@@H]1CCC[C@]12CN(S(=O)(=O)c1cccs1)CCO2`: 54.1%; `Cc1cnc(C(=O)N2C[C@@H]3CC[C@H]2CN(c2cnccn2)C3)cn1`: -55.1%.
Consider `COCCNC(=O)C[C@@H]1COC[C@H]2CN(C(=O)C3CCOCC3)C[C@@H]12`, for which the INHIBITION was 69.3%.
As to `CC(=O)Nc1cnc(-n2ccnc2)nc1`, the INHIBITION is listed as 13.8%.
Take `CC(C)NC(=O)CCNC(=O)Nc1ccc(-n2cncn2)c(F)c1`: the INHIBITION turned out to be -18%.
As to `Cc1noc(-c2ccnc(Oc3ccc(CN4CCCC4)cc3C)c2)n1`, the INHIBITION is 89%.
`CC(C)c1nccc(CN(C)Cc2cccc(-n3cccn3)c2)n1`: the INHIBITION is 6.9%.
Next, `NC(=O)Nc1cccc(Oc2ccccn2)c1`: -1.58%.
In the case of `CCN(C)c1ncnc2c1CCN(c1ccc(C)nn1)CC2`, the INHIBITION is on record as 39.4%.
Next, `O=C(Cc1c(F)cccc1Cl)Nc1cccc(N2CCCC2)c1`: 43.4%; `CC(NC(=O)N1CCCN(C)CC1)c1ccc2c(c1)OCCO2` (stereo unspecified): -9.39%; `CC(c1nc(C2CC2)no1)N1CCc2c(ncn2C)C1` (stereo unspecified): 56%.
For the molecule `CN(C)CCN(Cc1ccc(F)cc1)C(=O)c1ccn(C)c(=O)c1`, the INHIBITION worked out at 39.1%.
Next, `CC(C)CC1CC(=O)Nc2c1cnn2Cc1ccco1` (stereo unspecified): 50.2%; `Cc1nc(N2CCC3(CCOC3)C2)c2cc[nH]c2n1` (stereo unspecified): 71.1%; `O=C(c1cc(C2CC2)[nH]n1)N1CCN(Cc2ccc(Cl)cc2)CC1`: 74.7%.
Next, `CC(C)NC(=O)NCc1cc(-c2ccco2)n(CC(F)(F)F)n1`: 20.4%.
With `CC1CCCCN1Cc1nc(Cc2ccccc2)no1` (stereo unspecified), the INHIBITION was 20.2%.
Next, `CS(=O)(=O)N1CCC2(CC1)COC(COc1cccnc1)C2` (stereo unspecified): -52.3%.
Next, `FC(F)(F)Cn1cc(NCc2cscn2)cn1`: 62%; `CC(C)(C)c1n[nH]c(C2CN(C(=O)c3cc(Cl)c[nH]3)CCO2)n1` (stereo unspecified): 19.7%.
Next, `Cc1ccc(-c2[nH]c3ccccc3c2C(=O)O)c(C)c1`: 31.7%; `O=C(O)C(c1ccc(O)cc1)N1CCC(N2CCSCC2)CC1` (stereo unspecified): 18.6%; `Cc1nn(C)c2ncc(C(=O)N3CCNC(=O)C3)cc12`: 1.86%.

(Values after ChEMBL document CHEMBL4513216, “Probing the Open Global Health Chemical Diversity Library for Multistage-Active Starting Points for Next-Generation Antimalarials” (ACS Infect Dis, 2020).)
